# Results taken from the supplement of paper PMC6522484.
# Structures can show the parent of a compound that is named as a salt. ± gives the standard deviation of the averaged measurements.
# Legend:
# DLD1 [1] = experiment: cell viability (CellTiter-Glo) relative to plate median (fraction of plate median); higher = more viable cells; settings: 10 µM, treatment time 24 h
# Procedure, shortened: (§1)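 Kinase inhibitor library compounds were added at a final 10 µM for 24 h to colorectal cancer cells in 384-well plates, 24 h after seeding. The cells stably expressed lentiviral TCF/Wnt firefly luciferase reporters. Firefly luciferase and CellTiterGlo luminescence came from parallel plates, and each well was normalised to its plate median (webcellHTS2, additive, untransformed), averaged over two independent replicates.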
# HCT116 [2] = experiment: as above; settings: 10 µM; treatment time 24 h; reporter: TCF4/Wnt
# Procedure, shortened: as §1
# SW480 [3] = experiment: as above; settings: 10 µM; treatment time 24 h; reporter: 7TFP
# Procedure, shortened: as §1
# DLD1 [4] = experiment: TCF/Wnt firefly luciferase reporter signal relative to plate median (fraction of plate median); higher = higher Wnt reporter signal; settings: 10 µM, treatment time 24 h
# Procedure, shortened: as §1
# HCT116 [5] = experiment: as above; settings: 10 µM; treatment time 24 h; reporter: TCF4/Wnt
# Procedure, shortened: as §1
# SW480 [6] = experiment: as above; settings: 10 µM; treatment time 24 h; reporter: 7TFP
# Procedure, shortened: as §1
Structure (SMILES),cell viability (DLD1 [1]; reporter: 7TFP),cell viability (DLD1 [1]; reporter: TCF4/Wnt),cell viability (HCT116 [2]),cell viability (SW480 [3]),TCF/Wnt firefly luciferase reporter signal (DLD1 [4]; reporter: 7TFP),TCF/Wnt firefly luciferase reporter signal (DLD1 [4]; reporter: TCF4/Wnt),TCF/Wnt firefly luciferase reporter signal (HCT116 [5]),TCF/Wnt firefly luciferase reporter signal (SW480 [6])
O=C1NC(=O)[C@@H](c2cn3c4c(cccc24)CCC3)[C@@H]1c1c[nH]c2ccccc12 [ARQ 197 (Tivantinib)],0.995 ± 0.18,1.01 ± 0.017,0.593 ± 0.15,1.07 ± 0.014,0.632 ± 0.25,0.788 ± 0.31,0.241 ± 0.028,0.701 ± 0.043
CCc1cccc(CC)c1NC(=O)N1Cc2[nH]nc(NC(=O)c3ccc(N4CCN(C)CC4)cc3)c2C1,1.05 ± 0.2,1.055 ± 0.0071,0.954 ± 0.093,1.1 ± 0.078,1.26 ± 0.014,1.09 ± 0.057,0.996 ± 0.19,0.794 ± 0.039
CN1CCN(c2nc(C3=C(c4c[nH]c5ccccc45)C(=O)NC3=O)c3ccccc3n2)CC1 [Sotrastaurin (AEB071)],1.08 ± 0.092,1.045 ± 0.0071,1.03 ± 0.13,0.914 ± 0.1,1.54 ± 0.05,1.52 ± 0.28,1.33 ± 0.83,0.983 ± 0.63
Clc1ccc(Nc2nnc(Cc3ccncc3)c3ccccc23)cc1 [Vatalanib dihydrochloride (PTK787)],0.9675 ± 0.0021,0.978 ± 0.011,1.08 ± 0.13,0.925 ± 0.011,0.852 ± 0.038,0.965 ± 0.13,0.899 ± 0.11,0.957 ± 0.089
Cc1cccc(-c2[nH]c(C(C)(C)C)nc2-c2ccc3nccnc3c2)n1,1.14 ± 0.064,1.06 ± 0.14,1.17 ± 0.028,0.853 ± 0.043,1.1 ± 0.042,1.03 ± 0.12,1.03 ± 0.14,0.854 ± 0.17
Nc1nc(N)c2nc(-c3cccc(O)c3)c(-c3cccc(O)c3)nc2n1,1.06 ± 0.035,1.02 ± 0.029,1.22 ± 0.035,0.959 ± 0.025,1.08 ± 0.071,1.17 ± 0.057,1.23 ± 0.11,1.04 ± 0.14
CN1CCN(C2CCN(C(=O)Nc3cc(Oc4ccc(NC(=O)C5(C(=O)Nc6ccc(F)cc6)CC5)c(F)c4)ccn3)CC2)CC1 [Golvatinib (E7050)],0.964 ± 0.18,0.904 ± 0.011,1.07 ± 0.064,1.16 ± 0.064,0.719 ± 0.03,0.728 ± 0.028,0.915 ± 0.12,1.06 ± 0.12
OCCn1cc(-c2ccc3c(c2)CC/C3=N\O)c(-c2ccncc2)n1,1.05 ± 0.15,0.992 ± 0.11,0.979 ± 0.059,1.145 ± 0.0071,1.5 ± 0.53,1.45 ± 0.085,1.62 ± 0.45,1.7 ± 0.092
C[C@]1(O)C[C@@H](c2nc(-c3ccc4ccc(-c5ccccc5)nc4c3)c3c(N)nccn32)C1 [Linsitinib (OSI-906)],0.876 ± 0.018,0.856 ± 0.15,0.82 ± 0.0099,0.995 ± 0.021,1.11 ± 0.078,1.33 ± 0.23,1.29 ± 0.12,1.27 ± 0.057
Cc1ccc(NC(=O)c2ccc(CN3CCN(C)CC3)cc2)cc1Nc1nc(-c2cccnc2)cs1 [Masitinib (AB1010)],0.896 ± 0.073,1 ± 0.037,0.969 ± 0.037,0.993 ± 0.053,0.821 ± 0.019,1.25 ± 0.078,0.632 ± 0.1,1.01 ± 0.071
FC(F)(F)c1ccc(/C=C/c2nc(COc3ccc(CCCCn4ccnn4)cc3)co2)cc1 [Mubritinib (TAK 165)],0.979 ± 0.03,0.946 ± 0.09,0.771 ± 0.032,0.911 ± 0.1,1 ± 0.094,0.984 ± 0.023,0.639 ± 0.23,0.816 ± 0.49
Cn1c(=O)c(F)c(Nc2ccc(I)cc2F)c2c(=O)n(C[C@@H](O)CO)cnc21,1.24 ± 0.05,1.2,0.9705 ± 0.0035,1.18 ± 0.035,1.66 ± 0.057,1.61 ± 0.62,1.31 ± 0.42,2.19 ± 0.11
Cc1cc(C)c(/C=C2\C(=O)Nc3ccccc32)[nH]1 [Semaxanib (SU5416)],0.951 ± 0.016,1.02 ± 0.038,1.2 ± 0.071,0.879 ± 0.028,1.47 ± 0.021,1.335 ± 0.0071,0.91 ± 0.11,1.04 ± 0.021
CO[C@H]1C[C@@H]2CC[C@@H](C)[C@@](O)(O2)C(=O)C(=O)N2CCCC[C@H]2C(=O)O[C@H]([C@H](C)C[C@@H]2CC[C@@H](O)[C@H](OC)C2)CC(=O)[C@H](C)/C=C(\C)[C@@H](O)[C@@H](OC)C(=O)[C@H](C)C[C@H](C)/C=C/C=C/C=C/1C [Rapamycin (Sirolimus)],1.07 ± 0.1,0.904 ± 0.15,0.95 ± 0.017,1.24 ± 0.014,1.07 ± 0.071,1.09 ± 0.26,1.38 ± 0.42,1.65 ± 0.11
Cc1cc2c(F)c(Oc3ncnn4cc(OC[C@@H](C)O)c(C)c34)ccc2[nH]1,0.958 ± 0.13,1.01 ± 0.028,1.16 ± 0.014,0.942 ± 0.021,0.846 ± 0.22,1.05 ± 0.13,0.961 ± 0.11,0.978 ± 0.031
CO[C@H]1C[C@@H]2CC[C@@H](C)[C@@](O)(O2)C(=O)C(=O)N2CCCC[C@H]2C(=O)O[C@H]([C@H](C)C[C@@H]2CC[C@@H](OP(C)(C)=O)[C@H](OC)C2)CC(=O)[C@H](C)/C=C(\C)[C@@H](O)[C@@H](OC)C(=O)[C@H](C)C[C@H](C)/C=C/C=C/C=C/1C [Deforolimus (Ridaforolimus)],0.979 ± 0.086,1.08 ± 0.092,0.979 ± 0.044,1.27 ± 0.021,0.844 ± 0.022,1.02 ± 0.24,0.799 ± 0.43,1.11 ± 0.39
Cc1cc(CN2CCN(c3c(Br)cnc4nc(-c5ccc(N6CCN(C)CC6)cc5)[nH]c34)CC2)no1,1.09 ± 0.23,1.01 ± 0.021,1.04 ± 0.014,1.08 ± 0.057,1.42 ± 0.15,1.49 ± 0.18,1.72 ± 0.46,1.34 ± 0.4
CC(C)(C)Cn1c(N)nc2ccc(-c3[nH]c(C(C)(C)C)nc3-c3ccc(F)cc3)nc21,1.07 ± 0.12,0.931 ± 0.089,0.928 ± 0.071,1.11,1.21 ± 0.05,0.969 ± 0.1,1.45 ± 0.38,1.36 ± 0.014
CC(C)(C)c1nc(-c2cccc(NS(=O)(=O)c3c(F)cccc3F)c2F)c(-c2ccnc(N)n2)s1,1 ± 0.051,0.981 ± 0.042,1.055 ± 0.0071,1.06 ± 0.064,1.18 ± 0.071,1.05 ± 0.05,0.931 ± 0.47,1.75 ± 0.014
Nc1nc(N)c2nc(-c3cccc(O)c3)cnc2n1,1.09 ± 0.014,1.08 ± 0.021,0.97 ± 0.018,1.04 ± 0.064,1.4 ± 0.26,1.15 ± 0.085,1.33 ± 0.31,1.34 ± 0.042
O=C(NCCCNc1nc(Nc2cccc(NC(=O)N3CCCC3)c2)ncc1I)c1cccs1,0.966 ± 0.19,0.97 ± 0.21,0.817 ± 0.6,1.06 ± 0.14,0.81 ± 0.0057,0.882 ± 0.32,1.06 ± 1.1,1.06 ± 0.021
C=CC(=O)Nc1cccc(Sc2nc(Nc3ccc(N4CCN(C)CC4)cc3)ncc2Cl)c1,1.1 ± 0.035,1.02 ± 0.15,1.02,1.195 ± 0.0071,1.79 ± 0.25,1.15 ± 0.22,1.64 ± 0.67,1.32 ± 0.58
